A selection: hits, their analogues and other compounds. The true share with any hit is near 3.1%.
IL-2 act = activates IL-2 in a cell-based reporter assay. activation, % (series mostly up to about 46 µM). 0.065% of 360,000 active. IL-2 activation reporter assay, cell-based qHTS; stimulated with anti-CD3/CD4/CD28 beads; in transgenic mouse T cells; in the data active = activation above about 50%; inconclusive = mostly about 30% to 49%
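Unstimulated transgenic mouse T cells preincubated 60 min with compound, then stimulated with anti-CD3/anti-CD4-coated beads plus anti-CD28 for 18 h at 37 degrees C. IL-2 response read as EGFP and DsRed fluorescence by plate cytometry.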
BRCA1 expr up = activators of BRCA1 expression. 1.1% of 380,000 active. Potency, µM (highest dose often 46.1 µM), actives largely listed as activators. MCF7-BRCA1-FFLuc reporter, luminescence, 48 h; response scale: scaled: vehicle 0%, 10 µM genistein 100%. AID 624202; also: nearly all actives have a fitted effect of over 80% in size
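MCF7-BRCA1-FFLuc, 2000 cells/well; 2 h attach, 37 °C/5% CO2; compound 48 h; luciferase substrate 15 min; luminescence end-point. Norm. to genistein 10 microM max activation and DMSO; concentration-response curves fitted.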
ELG1 repair inh = blocks ELG1-dependent DNA repair in HEK293T cells; HEK293T ELG1-luciferase reporter, luminescence, 16 h; DNA damage induced by 5-fluorouridine; Potency, µM (highest dose often 46.1 µM), usual class: inhibitors; 2.3% of 330,000 active; also: nearly all actives have a fitted effect of over 55% in size
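Step one: seed 2,000 cells per well. Step two: pin-transfer compound or DMSO alongside 5-fluorouridine. Step three: incubate 16 hr, 37 °C, 5% CO2. Step four: add ONE-Glo, wait 30 min, read luminescence.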
Nrf2 activator = activates Nrf2 signaling; AREc32 ARE-luciferase reporter (MCF7-derived line), luminescence, 24 h; 0.31% of 410,000 active; Potency, µM (titrated, usually from 46.1 µM), actives largely listed as activators; AID 624171; also: nearly all actives have a fitted effect of over 65% in size
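AREc32_Fluc, 1000 cells/well, OPTI-MEM + 5% FBS, o/n 37 deg C 5% CO2; 23 nL cpd by pin tool, 24 hr; Steady-Glo 30 min RT, luminescence.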
Each line names hits and unclear results; the compound was inactive in the other large screens. Unless noted, calls follow the shape of the dose curve; as a rule, active = well fitted curve in the direction sought with a large enough effect; inconclusive = small, poorly fitted or top-dose-only effect, or another doubt; inactive = no such curve, though single readings can be large; an effect the other way counts as inactive or inconclusive.

O=C(NCCc1c[nH]c2ccccc12)c1ccc2c(c1)OCO2	BRCA1 expr up inconclusive, ELG1 repair inh inconclusive
Fc1cccc(F)c1/C=C/c1ccc2ccccc2n1	ELG1 repair inh inconclusive, Nrf2 activator inconclusive
Cc1ccc2[nH]c(=O)c(CN(CCc3ccccc3)C(c3nnnn3Cc3ccco3)C(C)C)cc2c1 (stereo unspecified)	ELG1 repair inh 18µM
O=C(Cc1cccs1)NCc1cccc(Br)c1	BRCA1 expr up 4µM, ELG1 repair inh inconclusive
CC(=O)c1cccc(NC(=O)c2cc(-c3ccco3)on2)c1	BRCA1 expr up 10µM
Cc1ccc(NC(=O)C(=O)NCCc2c[nH]c3ccccc23)cc1C	none
Cc1ccc(C)c(Cn2nnc3c(=O)[nH]c(C4CCN(S(=O)(=O)c5ccc(S(=O)(=O)NC6CC6)cc5)CC4)nc32)c1	ELG1 repair inh 16µM
Cc1cc(NC(=O)OC(C)(C)C)c(-n2nnnc2C(C(=O)c2ccccc2)N2CCOCC2)cc1C (stereo unspecified)	none (no result: BRCA1 expr up, ELG1 repair inh, Nrf2 activator)
Cc1ccc(-n2ncc3c(NC4CCCCC4)ncnc32)cc1	none (no result: IL-2 act, BRCA1 expr up, ELG1 repair inh)
Cc1ccc2sc(NC(=O)c3ccc4c(c3)OCCO4)nc2c1C	none (no result: IL-2 act, BRCA1 expr up, ELG1 repair inh)
COc1ccc2c(c1)C(=O)[C@@H](OC(=O)NCc1ccc3c(c1)OCO3)[C@H](c1ccc(OC)c(Br)c1)O2	ELG1 repair inh 18µM (no result: IL-2 act, BRCA1 expr up, Nrf2 activator)
Cc1ccc(Nc2nc(-c3sc(NC(=O)c4ccco4)nc3C)cs2)cc1	ELG1 repair inh 10µM
Cc1c(Cl)cccc1NC(=O)c1cc(-c2ccco2)on1	ELG1 repair inh inconclusive, Nrf2 activator 13µM
CC(C)(C)OC(=O)NCC12C=CC(O1)C1C(=O)N(Cc3ccccc3)C(=O)C12 (stereo unspecified)	ELG1 repair inh 23µM
O=C(NCC(=O)N1CCN(C/C=C/c2ccccc2)CC1)c1ccc(Br)cc1	ELG1 repair inh 20.6µM
Cc1ccc(/C(N)=N/OC(=O)c2ccc(F)cc2)cc1	BRCA1 expr up 10µM, ELG1 repair inh inconclusive
COc1cccc(C(=O)CSc2nnc(-c3cc(OC)c(OC)c(OC)c3)o2)c1	ELG1 repair inh 21µM
Cc1cc(C)cc(NC(=O)N2CCC(N3CCCCC3)CC2)c1	none (no result: IL-2 act, BRCA1 expr up, ELG1 repair inh)
Cc1ccc(NS(=O)(=O)c2ccc(C(=O)N3CCN(c4ccccn4)CC3)cc2)cc1	ELG1 repair inh 15µM
O=C(Nc1ccccc1C(=O)O)c1ccc(Br)o1	BRCA1 expr up 14µM, ELG1 repair inh inconclusive
CCOC(=O)CNC(=O)N1CCc2cc(S(=O)(=O)N3CCC(C)CC3)ccc21	none (no result: IL-2 act, BRCA1 expr up, ELG1 repair inh)
Cc1ccn2c(Nc3ccc4c(c3)OCCO4)c(-c3ccc(C)o3)nc2c1	none (no result: IL-2 act, BRCA1 expr up, ELG1 repair inh)
CC(C)(C)c1ccc(S(=O)(=O)CCc2ccccn2)cc1	BRCA1 expr up 14µM, ELG1 repair inh inconclusive
COc1ccc(NC(=O)c2sc3nc(-c4cccnc4)ccc3c2N)cc1	IL-2 act inconclusive
CN(C)c1ccc(C=NN2CCCCCC2)cc1	BRCA1 expr up 7.94µM (no result: ELG1 repair inh)
CCc1ccc(/C=C/C(=O)c2cc(Br)ccc(=O)c2O)cc1	Nrf2 activator inconclusive
Cn1c(=NC(=O)CS(=O)(=O)c2ccccc2)sc2cc(F)ccc21	BRCA1 expr up 5.01µM (no result: ELG1 repair inh)
COc1ccc(-c2noc(-c3nnn(-c4cc(C)ccc4C)c3N)n2)cc1	none (no result: IL-2 act, BRCA1 expr up, ELG1 repair inh)
COc1ccc(-n2nc(-c3ccc(C)cc3)c3cnc4cc(F)c(F)cc4c32)cc1	none (no result: IL-2 act, ELG1 repair inh)
O=c1[nH]c(C2CCN(S(=O)(=O)c3ccccc3F)CC2)nc2c1nnn2Cc1ccc2c(c1)OCCO2	none
COc1ccc(CCNc2ccc(N3C(=O)CC(C)C3=O)cc2[N+](=O)[O-])cc1OC (stereo unspecified)	ELG1 repair inh 3.66µM
Cc1cc(C(C)(C)C)cc(CN2CCN(S(=O)(=O)c3cccs3)CC2)c1O	none (no result: ELG1 repair inh)
c1ccc(CCNc2nc(-c3ccccn3)nc3ccccc23)cc1	ELG1 repair inh 4.1µM
C=CCSc1nnc(-c2ccc([N+](=O)[O-])cc2)o1	BRCA1 expr up 10µM, ELG1 repair inh inconclusive
COc1ccccc1N=c1oc2cc(O)ccc2cc1C(=O)NCC1CCCO1 (stereo unspecified)	ELG1 repair inh 6.5µM
CS(=O)(=O)N(CCC#N)Cc1ccc(/C=C2\C(=O)Nc3ccccc32)o1	ELG1 repair inh 7.3µM
CC(=O)c1c(C)[nH]c(C(=O)Nc2nc(-c3ccc(-c4ccccc4)cc3)cs2)c1C	ELG1 repair inh 21µM
COc1ccc(CNc2nc3nc(C)c(Cl)c(C)n3n2)cc1	BRCA1 expr up inconclusive, ELG1 repair inh inconclusive
CC(=O)N1CCc2cc(S(=O)(=O)NCCC(=O)N3CCc4ccccc4C3)ccc21	ELG1 repair inh 23µM
